We go through two sequences from publication PMC7862700, “An all-to-all approach to the identification of sequence-specific readers for epigenetic DNA modifications on cytosine”.

Assay in all cases: DAPPL (digital affinity profiling via proximity ligation, sequencing); 10 mM Tris-HCl pH 7.5, 50 mM NaCl, 1 mM DTT, 4% glycerol, room temperature, 30 min; GST-TFs on glutathione beads, 16-mer random dsDNA library, 0.1% formaldehyde crosslink after washing; high values mean tight binding
The target of one test is T1, FLI1 (Homo sapiens, UniProt Q01543 1-452).
T1 sequence: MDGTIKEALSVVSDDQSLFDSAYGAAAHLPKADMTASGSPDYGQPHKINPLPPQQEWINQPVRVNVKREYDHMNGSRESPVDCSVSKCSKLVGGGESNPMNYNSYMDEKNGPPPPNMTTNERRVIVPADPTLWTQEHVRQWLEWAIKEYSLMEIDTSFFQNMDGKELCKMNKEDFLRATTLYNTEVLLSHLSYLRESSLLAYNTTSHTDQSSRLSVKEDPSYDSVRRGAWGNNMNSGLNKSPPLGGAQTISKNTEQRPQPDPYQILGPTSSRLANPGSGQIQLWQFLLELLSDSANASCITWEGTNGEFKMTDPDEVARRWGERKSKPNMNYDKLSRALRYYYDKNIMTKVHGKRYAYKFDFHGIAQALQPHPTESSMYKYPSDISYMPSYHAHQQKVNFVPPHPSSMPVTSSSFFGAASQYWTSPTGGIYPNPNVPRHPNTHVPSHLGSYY
The following applies: protein: recombinant; tags: N-terminal GST; dsDNA, one strand shown. The procedure, abridged:
(§1)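 Binding signal is given per hexamer as its read frequency for a factor divided by its frequency in the tag-only sample. GST-fused human transcription factors were expressed in yeast, captured on glutathione beads, barcoded with DNA and pooled with that sample, then incubated with 200 nmole of a 16-mer random double-stranded DNA library in Tris/NaCl/DTT/glycerol buffer for 30 min at room temperature. The pools were then washed, crosslinked, proximity-ligated, amplified by PCR and sequenced on an Illumina NextSeq500.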

Another test deals with SPIB (Homo sapiens, UniProt Q01892 1-262). To be noted: protein: recombinant; tags: N-terminal GST; dsDNA, one strand shown. The procedure, abridged:
as §1

The next test addresses T2, FEV (Homo sapiens, UniProt Q99581 1-238).
T2 sequence: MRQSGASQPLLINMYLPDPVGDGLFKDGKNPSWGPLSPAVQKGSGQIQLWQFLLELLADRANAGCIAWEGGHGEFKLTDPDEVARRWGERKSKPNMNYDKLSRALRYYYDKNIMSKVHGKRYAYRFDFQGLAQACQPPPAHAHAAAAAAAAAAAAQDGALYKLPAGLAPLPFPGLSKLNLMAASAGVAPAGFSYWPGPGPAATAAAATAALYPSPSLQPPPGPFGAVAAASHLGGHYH
The following applies: protein: recombinant; tags: N-terminal GST; dsDNA, one strand shown. In a few lines: as §1

For a further test, the target named is ETV5 (Homo sapiens, UniProt P41161 1-510). The following applies: protein: recombinant; tags: N-terminal GST; dsDNA, one strand shown. In a few lines: as §1
ETV5, sequence (P41161 whole entry): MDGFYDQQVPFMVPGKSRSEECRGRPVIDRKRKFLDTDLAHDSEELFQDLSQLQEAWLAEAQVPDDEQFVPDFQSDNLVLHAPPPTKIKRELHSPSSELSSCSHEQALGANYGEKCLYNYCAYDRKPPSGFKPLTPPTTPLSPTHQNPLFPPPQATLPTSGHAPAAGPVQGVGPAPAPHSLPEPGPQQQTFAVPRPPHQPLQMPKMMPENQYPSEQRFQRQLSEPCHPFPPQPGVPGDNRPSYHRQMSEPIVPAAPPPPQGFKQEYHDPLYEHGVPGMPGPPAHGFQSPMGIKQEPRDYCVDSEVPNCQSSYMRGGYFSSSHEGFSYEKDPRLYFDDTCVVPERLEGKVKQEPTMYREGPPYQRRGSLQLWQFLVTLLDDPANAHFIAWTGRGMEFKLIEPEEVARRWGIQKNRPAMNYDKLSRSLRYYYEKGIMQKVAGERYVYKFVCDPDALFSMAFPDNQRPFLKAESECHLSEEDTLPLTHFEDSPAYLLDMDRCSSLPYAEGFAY
The next test has as its target HSF1 (Homo sapiens, UniProt Q00613 1-529). The following applies: protein: recombinant; tags: N-terminal GST; chain copies: 3; dsDNA, one strand shown. In a few lines: as §1
For the next test, the target named is ELF4 (Homo sapiens, UniProt Q99607 1-663). To be noted: protein: recombinant; tags: N-terminal GST; dsDNA, one strand shown. The procedure, abridged: as §1
ELF4, sequence (Q99607 whole entry): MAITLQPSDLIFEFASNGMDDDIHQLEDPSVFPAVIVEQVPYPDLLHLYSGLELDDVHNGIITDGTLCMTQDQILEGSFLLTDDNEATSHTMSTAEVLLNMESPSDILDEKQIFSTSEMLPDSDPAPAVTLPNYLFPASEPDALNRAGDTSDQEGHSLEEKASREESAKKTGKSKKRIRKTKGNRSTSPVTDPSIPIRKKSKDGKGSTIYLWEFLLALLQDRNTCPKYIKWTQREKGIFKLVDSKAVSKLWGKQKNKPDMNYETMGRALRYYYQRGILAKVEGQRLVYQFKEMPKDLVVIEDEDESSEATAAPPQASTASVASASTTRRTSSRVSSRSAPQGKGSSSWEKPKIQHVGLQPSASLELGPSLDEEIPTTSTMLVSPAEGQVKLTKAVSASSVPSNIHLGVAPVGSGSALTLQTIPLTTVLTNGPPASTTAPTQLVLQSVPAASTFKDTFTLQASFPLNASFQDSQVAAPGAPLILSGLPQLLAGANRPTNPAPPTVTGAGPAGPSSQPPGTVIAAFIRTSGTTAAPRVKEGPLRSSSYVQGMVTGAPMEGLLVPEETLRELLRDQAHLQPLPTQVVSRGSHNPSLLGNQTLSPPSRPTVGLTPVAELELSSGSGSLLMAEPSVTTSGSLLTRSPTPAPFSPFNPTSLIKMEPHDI
The next test deals with T3, ELF3 (Homo sapiens, UniProt P78545 1-371).
T3 sequence: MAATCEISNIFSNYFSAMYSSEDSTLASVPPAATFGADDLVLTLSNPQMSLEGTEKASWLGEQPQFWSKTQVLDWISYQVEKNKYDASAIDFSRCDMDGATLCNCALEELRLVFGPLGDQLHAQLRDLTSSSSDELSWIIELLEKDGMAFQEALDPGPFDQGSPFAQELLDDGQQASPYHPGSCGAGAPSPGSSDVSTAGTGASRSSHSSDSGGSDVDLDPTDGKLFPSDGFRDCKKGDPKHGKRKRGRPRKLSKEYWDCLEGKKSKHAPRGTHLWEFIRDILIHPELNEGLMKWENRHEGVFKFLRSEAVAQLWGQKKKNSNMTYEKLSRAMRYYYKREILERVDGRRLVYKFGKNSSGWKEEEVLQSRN
The following applies: protein: recombinant; tags: N-terminal GST; dsDNA, one strand shown. The procedure, abridged:
as §1

The target of another test is CRX (Homo sapiens, UniProt O43186 1-299). To be noted: protein: recombinant; tags: N-terminal GST; dsDNA, one strand shown. The procedure, abridged:
as §1

The next test deals with ETV1 (Homo sapiens, UniProt P50549 1-477). The following applies: protein: recombinant; tags: N-terminal GST; dsDNA, one strand shown. The procedure, abridged:
as §1

The next test addresses T4, ELK1 (Homo sapiens, UniProt P19419 1-428).
T4 sequence: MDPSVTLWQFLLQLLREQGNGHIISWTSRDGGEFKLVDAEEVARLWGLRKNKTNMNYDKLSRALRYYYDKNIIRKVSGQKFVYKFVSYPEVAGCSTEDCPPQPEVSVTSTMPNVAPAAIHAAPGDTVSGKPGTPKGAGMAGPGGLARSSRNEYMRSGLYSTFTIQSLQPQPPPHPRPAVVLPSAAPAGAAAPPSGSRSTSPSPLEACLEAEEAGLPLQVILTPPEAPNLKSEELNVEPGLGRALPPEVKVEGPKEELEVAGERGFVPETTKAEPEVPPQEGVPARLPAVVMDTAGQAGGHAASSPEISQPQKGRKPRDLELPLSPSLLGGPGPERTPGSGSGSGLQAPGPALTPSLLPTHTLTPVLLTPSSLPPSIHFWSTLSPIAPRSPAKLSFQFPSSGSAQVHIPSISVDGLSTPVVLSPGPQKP
To be noted: protein: recombinant; tags: N-terminal GST; dsDNA, one strand shown. In a few lines:
as §1

A further test has as its target T5, GABPA (Homo sapiens, UniProt Q06546 1-454).
T5 sequence: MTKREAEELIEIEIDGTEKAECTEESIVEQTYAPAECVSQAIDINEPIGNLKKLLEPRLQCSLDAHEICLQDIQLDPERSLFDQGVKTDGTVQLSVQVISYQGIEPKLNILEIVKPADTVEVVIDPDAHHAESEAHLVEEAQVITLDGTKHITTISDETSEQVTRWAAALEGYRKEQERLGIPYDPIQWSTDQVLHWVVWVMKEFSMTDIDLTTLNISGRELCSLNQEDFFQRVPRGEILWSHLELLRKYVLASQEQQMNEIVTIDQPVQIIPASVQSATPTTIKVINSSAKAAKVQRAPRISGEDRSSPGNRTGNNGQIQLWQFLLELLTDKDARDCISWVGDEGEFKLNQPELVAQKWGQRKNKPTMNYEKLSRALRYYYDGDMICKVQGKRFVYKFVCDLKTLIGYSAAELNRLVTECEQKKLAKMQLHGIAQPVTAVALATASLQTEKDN
The following applies: protein: recombinant; tags: N-terminal GST; dsDNA, one strand shown. The procedure, abridged:
as §1

Another test concerns the target T6, ERG (Homo sapiens, UniProt P11308 1-479).
T6 sequence: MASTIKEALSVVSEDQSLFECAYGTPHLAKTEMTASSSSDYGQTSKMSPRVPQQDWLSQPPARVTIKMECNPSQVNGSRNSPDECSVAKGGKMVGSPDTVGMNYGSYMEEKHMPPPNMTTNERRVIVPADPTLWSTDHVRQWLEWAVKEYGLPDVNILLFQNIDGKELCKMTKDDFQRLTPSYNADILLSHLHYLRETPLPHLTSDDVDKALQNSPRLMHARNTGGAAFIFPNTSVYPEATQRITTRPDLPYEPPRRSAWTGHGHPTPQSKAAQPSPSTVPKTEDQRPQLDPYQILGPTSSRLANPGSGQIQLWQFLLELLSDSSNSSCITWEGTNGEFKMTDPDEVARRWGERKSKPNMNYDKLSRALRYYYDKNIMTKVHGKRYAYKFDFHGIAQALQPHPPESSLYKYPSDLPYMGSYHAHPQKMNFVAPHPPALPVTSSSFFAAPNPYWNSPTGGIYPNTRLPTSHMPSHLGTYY
To be noted: protein: recombinant; tags: N-terminal GST; dsDNA, one strand shown. The procedure, abridged: as §1

The target in a further test is ELF1 (Homo sapiens, UniProt P32519 1-619). The following applies: protein: recombinant; tags: N-terminal GST; dsDNA, one strand shown. In a few lines: as §1
ELF1, sequence (P32519 whole entry): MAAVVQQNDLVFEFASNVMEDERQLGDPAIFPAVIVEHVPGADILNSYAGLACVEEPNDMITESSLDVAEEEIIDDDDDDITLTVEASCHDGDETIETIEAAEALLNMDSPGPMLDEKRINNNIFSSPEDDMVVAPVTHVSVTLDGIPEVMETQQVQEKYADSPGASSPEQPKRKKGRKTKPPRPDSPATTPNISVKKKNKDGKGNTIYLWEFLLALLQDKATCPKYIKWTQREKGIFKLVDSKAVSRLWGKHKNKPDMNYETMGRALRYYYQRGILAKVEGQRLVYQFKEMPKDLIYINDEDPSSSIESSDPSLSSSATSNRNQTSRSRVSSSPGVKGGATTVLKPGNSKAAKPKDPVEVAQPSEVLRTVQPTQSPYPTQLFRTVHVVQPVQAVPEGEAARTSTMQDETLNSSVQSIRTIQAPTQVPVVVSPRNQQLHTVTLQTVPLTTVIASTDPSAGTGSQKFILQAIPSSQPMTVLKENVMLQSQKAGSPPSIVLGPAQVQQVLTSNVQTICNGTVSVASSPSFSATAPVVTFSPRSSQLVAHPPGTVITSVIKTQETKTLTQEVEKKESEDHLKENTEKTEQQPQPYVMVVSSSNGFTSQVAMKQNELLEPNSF
Another test has as its target T7, EHF (Homo sapiens, UniProt Q9NZC4 1-300).
T7 sequence: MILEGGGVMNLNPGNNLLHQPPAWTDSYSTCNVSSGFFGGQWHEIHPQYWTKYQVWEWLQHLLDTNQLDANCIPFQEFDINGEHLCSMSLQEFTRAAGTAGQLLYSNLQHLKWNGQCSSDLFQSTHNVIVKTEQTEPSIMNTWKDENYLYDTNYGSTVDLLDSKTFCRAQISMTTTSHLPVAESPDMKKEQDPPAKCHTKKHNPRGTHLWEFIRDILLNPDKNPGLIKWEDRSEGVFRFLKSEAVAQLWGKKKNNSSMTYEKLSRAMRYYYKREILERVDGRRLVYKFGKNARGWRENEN
The following applies: protein: recombinant; tags: N-terminal GST; dsDNA, one strand shown. The procedure, abridged:
as §1

The target in the next test is T8, ELK3 (Homo sapiens, UniProt P41970 1-407).
T8 sequence: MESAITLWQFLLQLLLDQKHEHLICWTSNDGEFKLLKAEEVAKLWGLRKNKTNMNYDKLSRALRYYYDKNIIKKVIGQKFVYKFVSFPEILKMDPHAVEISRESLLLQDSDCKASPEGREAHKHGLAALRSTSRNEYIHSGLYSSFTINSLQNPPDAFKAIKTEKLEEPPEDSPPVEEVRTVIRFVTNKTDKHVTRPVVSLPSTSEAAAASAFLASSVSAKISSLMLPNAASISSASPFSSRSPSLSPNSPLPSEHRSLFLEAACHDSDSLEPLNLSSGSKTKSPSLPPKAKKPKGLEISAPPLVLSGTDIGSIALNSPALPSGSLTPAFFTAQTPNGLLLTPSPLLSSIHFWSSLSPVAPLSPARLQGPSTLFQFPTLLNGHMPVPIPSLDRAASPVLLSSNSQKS
The following applies: protein: recombinant; tags: N-terminal GST; dsDNA, one strand shown. The procedure, abridged: as §1

A further test addresses T9, ELK4 (Homo sapiens, UniProt P28324-2 1-405).
T9 sequence: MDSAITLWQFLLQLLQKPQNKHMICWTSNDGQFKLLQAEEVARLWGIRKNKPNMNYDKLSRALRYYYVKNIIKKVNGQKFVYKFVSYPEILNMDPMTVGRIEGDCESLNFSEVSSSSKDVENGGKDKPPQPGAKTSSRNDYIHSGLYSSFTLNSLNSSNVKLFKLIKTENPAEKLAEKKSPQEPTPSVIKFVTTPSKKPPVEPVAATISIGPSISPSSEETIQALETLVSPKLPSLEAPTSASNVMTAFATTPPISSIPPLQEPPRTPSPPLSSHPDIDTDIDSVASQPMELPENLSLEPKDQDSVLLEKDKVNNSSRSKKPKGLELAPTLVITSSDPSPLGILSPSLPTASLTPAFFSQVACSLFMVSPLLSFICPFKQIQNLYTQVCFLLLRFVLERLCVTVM
To be noted: protein: recombinant; tags: N-terminal GST; dsDNA, one strand shown. The procedure, abridged: as §1

Another test has as its target T10, ETV2 (Homo sapiens, UniProt O00321 1-342).
T10 sequence: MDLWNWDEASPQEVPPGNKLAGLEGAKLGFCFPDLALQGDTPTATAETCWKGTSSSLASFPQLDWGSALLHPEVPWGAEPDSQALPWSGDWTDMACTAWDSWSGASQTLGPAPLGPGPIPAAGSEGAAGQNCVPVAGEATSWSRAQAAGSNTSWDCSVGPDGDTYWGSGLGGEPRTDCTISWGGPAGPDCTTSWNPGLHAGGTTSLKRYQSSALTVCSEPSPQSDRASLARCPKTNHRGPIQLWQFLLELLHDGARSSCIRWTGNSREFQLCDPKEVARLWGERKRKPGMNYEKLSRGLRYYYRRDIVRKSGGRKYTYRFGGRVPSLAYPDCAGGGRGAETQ
The following applies: protein: recombinant; tags: N-terminal GST; dsDNA, one strand shown. The procedure, abridged: as §1

CRX, sequence (O43186 whole entry): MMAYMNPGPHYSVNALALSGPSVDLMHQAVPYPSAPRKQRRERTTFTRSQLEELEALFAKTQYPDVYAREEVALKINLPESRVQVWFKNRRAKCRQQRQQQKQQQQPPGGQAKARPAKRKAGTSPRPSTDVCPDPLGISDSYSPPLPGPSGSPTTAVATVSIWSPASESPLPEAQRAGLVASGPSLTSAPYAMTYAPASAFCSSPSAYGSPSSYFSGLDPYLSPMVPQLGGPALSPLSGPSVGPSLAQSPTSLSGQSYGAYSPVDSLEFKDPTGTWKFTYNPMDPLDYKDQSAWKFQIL
SPIB, sequence (Q01892 whole entry): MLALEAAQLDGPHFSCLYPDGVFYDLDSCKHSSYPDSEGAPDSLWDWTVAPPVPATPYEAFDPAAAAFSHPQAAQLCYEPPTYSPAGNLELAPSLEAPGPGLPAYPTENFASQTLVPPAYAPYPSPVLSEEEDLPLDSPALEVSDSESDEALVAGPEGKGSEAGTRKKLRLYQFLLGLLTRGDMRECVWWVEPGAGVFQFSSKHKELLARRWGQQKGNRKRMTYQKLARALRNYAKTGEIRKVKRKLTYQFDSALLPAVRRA
ETV1, sequence (P50549 whole entry): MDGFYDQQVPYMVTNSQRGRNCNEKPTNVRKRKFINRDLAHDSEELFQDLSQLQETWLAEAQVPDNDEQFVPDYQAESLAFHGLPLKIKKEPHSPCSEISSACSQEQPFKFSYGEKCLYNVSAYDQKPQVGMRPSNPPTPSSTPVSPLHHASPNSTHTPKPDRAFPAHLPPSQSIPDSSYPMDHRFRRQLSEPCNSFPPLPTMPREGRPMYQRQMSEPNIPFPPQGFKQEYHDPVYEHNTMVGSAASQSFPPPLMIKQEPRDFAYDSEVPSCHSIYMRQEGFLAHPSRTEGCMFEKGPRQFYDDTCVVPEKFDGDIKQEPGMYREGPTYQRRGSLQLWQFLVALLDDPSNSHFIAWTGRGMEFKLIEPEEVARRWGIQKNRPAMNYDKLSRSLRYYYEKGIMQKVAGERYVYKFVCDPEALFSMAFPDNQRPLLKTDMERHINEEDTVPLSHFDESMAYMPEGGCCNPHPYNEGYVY
HSF1, sequence (Q00613 whole entry): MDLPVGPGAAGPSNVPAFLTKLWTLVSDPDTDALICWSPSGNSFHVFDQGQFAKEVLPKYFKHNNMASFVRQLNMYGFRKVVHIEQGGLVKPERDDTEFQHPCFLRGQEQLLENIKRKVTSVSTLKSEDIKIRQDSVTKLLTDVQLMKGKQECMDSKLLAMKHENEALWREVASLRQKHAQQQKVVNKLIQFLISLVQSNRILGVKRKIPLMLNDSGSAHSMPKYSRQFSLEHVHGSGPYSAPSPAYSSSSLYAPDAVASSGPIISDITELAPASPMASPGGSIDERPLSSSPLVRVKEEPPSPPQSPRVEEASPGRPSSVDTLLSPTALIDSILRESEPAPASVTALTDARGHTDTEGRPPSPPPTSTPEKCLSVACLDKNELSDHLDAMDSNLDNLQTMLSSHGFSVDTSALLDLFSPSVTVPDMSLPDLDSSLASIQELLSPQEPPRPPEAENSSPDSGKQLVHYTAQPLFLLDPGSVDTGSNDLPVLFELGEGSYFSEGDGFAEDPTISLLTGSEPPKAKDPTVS

In the case of CATAAA, the binding signal was 1 fold enrichment (6-mer frequency, TF over GST control) with FLI1; 1.01 fold enrichment (6-mer frequency, TF over GST control) with SPIB; 1 fold enrichment (6-mer frequency, TF over GST control) with FEV; 1.03 fold enrichment (6-mer frequency, TF over GST control) in the test with ETV5; 1.07 fold enrichment (6-mer frequency, TF over GST control) with HSF1; 1.06 fold enrichment (6-mer frequency, TF over GST control) with ELF4. For the same sequence, the binding signal with ELF3 is 1.08 fold enrichment (6-mer frequency, TF over GST control); with CRX, 1.11 fold enrichment (6-mer frequency, TF over GST control); in the test with ETV1, 1.03 fold enrichment (6-mer frequency, TF over GST control).

Regarding TCAAGG, the binding signal is 1.05 fold enrichment (6-mer frequency, TF over GST control) with FLI1; 1.05 fold enrichment (6-mer frequency, TF over GST control) in the test with ELK1; 1.05 fold enrichment (6-mer frequency, TF over GST control) with GABPA; 1.1 fold enrichment (6-mer frequency, TF over GST control) in the test with ERG; 1.07 fold enrichment (6-mer frequency, TF over GST control) in the test with ELF1; 1.09 fold enrichment (6-mer frequency, TF over GST control) in the test with EHF. For the same sequence, the binding signal with SPIB was 1.04 fold enrichment (6-mer frequency, TF over GST control); with ELK3, 1.19 fold enrichment (6-mer frequency, TF over GST control); with FEV, 1.08 fold enrichment (6-mer frequency, TF over GST control); with ETV5 it was 1.03 fold enrichment (6-mer frequency, TF over GST control); with HSF1, 1.04 fold enrichment (6-mer frequency, TF over GST control); with ELF4, 1.01 fold enrichment (6-mer frequency, TF over GST control). Besides, the binding signal with ELK4 is 1.07 fold enrichment (6-mer frequency, TF over GST control); with ETV2, 1.19 fold enrichment (6-mer frequency, TF over GST control); with CRX, 1.09 fold enrichment (6-mer frequency, TF over GST control); in the test with ETV1, 1.12 fold enrichment (6-mer frequency, TF over GST control).
